This note sets out measurements from ChEMBL document CHEMBL3988442, “University of Dundee, Small-Polar-MMV Screening Library” (2021).

Hit rate of the full screen: of about 48,000 compounds, about 13,000 (27%) showed an effect of 50% or more. Some of the results follow.

The experiment deals with Wolbachia pipientis. The experiment in a line: Anti-Wolbachia Cell-Based Screen. Also noted: scale not given: in the data most compounds retested in dose-response had high values. It counts as functional. The conditions noted are these: 5 µM.
As to `Cc1ccc(C(=O)N2CC[C@H]3O[C@@H](c4noc(C)n4)C[C@H]3C2)o1`, the “Percent Effect” value is given as 6.095%.
Regarding `c1ccc2c(c1)CCN(c1ncnc3sc4c(c13)CCNC4)C2`, the “Percent Effect” value is on record as -22.34%.
The result for `Cc1nc(C)n(CC2CN(CC(=O)NC3CCCC3)CCO2)n1` (stereo not given) reads 112.4%.
The result for `O=C(CC1CN(Cc2ccccc2)CCO1)Nc1ccccc1F` (stereo not given) reads -6.692%.
The result for `CC(C)NC(=O)N(C)C(c1cccc(F)c1)c1ccccn1` (stereo not given) reads 108.7%; that for `O=C(NC1CC1)[C@@H]1CCO[C@@H]2CCN(CC3CCC3)C[C@@H]21.O=C(O)C(F)(F)F`, 20.69%; that for `CCc1noc(CN(CC)C(=O)c2ccc3ncsc3c2)n1`, -4.547%.
Take `O=C(O)C(c1ccc(O)cc1)N1CCC(N2CCSCC2)CC1` (stereo not given): the “Percent Effect” value turned out to be 107.3%.
In the case of `N#CCc1ccc(OCC(=O)N2CCCC(n3cccn3)C2)cc1` (stereo not given), the “Percent Effect” value is reported as -0.2298%.
`CCc1ccc(CN2CCCC(c3nn(C)c(=O)n3CC)C2)nc1` (stereo not given): the “Percent Effect” value worked out at 20.88%.
As for `COc1ccnc(N2CCCN(c3nc(C4CC4)ns3)CC2)n1`, the figure is 2.276%; as for `CCn1cc(NC(=O)NCCc2ccc3c(c2)OCO3)cn1`, 124.8%.
The result for `CCOC(=O)c1coc(N2CCC(C(O)CC(C)C)CC2)n1` (stereo not given) reads -3.785%.
For the compound `Cc1ncc(CNC(=O)Cc2cccs2)c(C2CCCN2C)n1` (stereo not given), the “Percent Effect” value is recorded as 125.2%.
The result for `CN(C)S(=O)(=O)N1CCC(c2c(C(N)=O)sc3ccccc23)C1` (stereo not given) reads 94.67%; that for `COCC1CC2(CCN(Cc3ccccn3)CC2)CN1c1ncccn1.O=C(O)C(F)(F)F.O=C(O)C(F)(F)F.O=C(O)C(F)(F)F` (stereo not given), 0.4015%; that for `Cc1nc2ccccc2nc1NCc1nnc2n1CCC2`, -17.33%.
Consider `Cc1noc([C@@H]2C[C@H]3CN(Cc4scnc4C)C[C@H]3O2)n1.O=C(O)C(F)(F)F`, for which the “Percent Effect” value is -4.188%.
`Cc1nc2c(c(N(C)C)n1)CCN(C(=O)CN1CCC(O)CC1)C2`: the “Percent Effect” value is recorded as -29.43%.
The result for `CN(Cc1cccnc1)c1nc(-c2ccccn2)nc2c1CCNCC2` reads -5.428%; that for `CCC(CC)NC(=O)c1ccc2nnc(C3CCN(C(C)=O)C3)n2c1` (stereo not given), -17.88%.
As to `CCOCC1CN(Cc2ccsc2)Cc2cnn(C)c21` (stereo not given), the “Percent Effect” value was determined as 100.2%.
The result for `O[C@@H]1C[C@@H](c2nc(Cc3ccccc3)no2)N(Cc2ccc(F)cc2)C1` reads 5.892%; that for `O=C(CN1C(=O)CCC1=O)N1CCC(S(=O)(=O)Cc2ccco2)CC1`, 3.229%; that for `CC(C)[C@H]1CN(C2Cc3ccccc3C2)C[C@@H]1NS(C)(=O)=O`, 7.531%.
The result for `Cn1cc(NC(=O)NCc2ccsc2)ccc1=O` reads -5.862%; that for `CCn1ccc2cc(NC(=O)CC3CCCO3)ccc21` (stereo not given), 3.531%.
In the case of `NC(=O)CCN1C(=O)CC(Cc2ccc(F)cc2)C1=O` (stereo not given), the “Percent Effect” value was 3.459%.
With `Cc1cc(C)n(C2CCCN(C(=O)c3ccnc(N(C)C)c3)C2)n1` (stereo not given), the “Percent Effect” value is on record as -18.09%.
As for `CC(C)N1[C@@H](C(=O)NCCN(C)C)C[C@H]2CN(c3ncccn3)C[C@H]21.O=C(O)C(F)(F)F.O=C(O)C(F)(F)F.O=C(O)C(F)(F)F`, the figure is -8.926%.
Turning to `O=C(NCC1(c2ccc(F)cc2)CC1)N1CCC2(CCOC2)C1` (stereo not given), the “Percent Effect” value was -4.934%.
The result for `O=C(Nc1nncs1)c1ccc(O)nc1` reads -7.078%; that for `Cc1ccc(S(=O)(=O)N2CCCCC(N3CCN(C)CC3)C2)cc1F` (stereo not given), -10.96%; that for `Cc1cc(NC(=O)c2ccc(N3CCOCC3)c(F)c2)[nH]n1`, -5.615%.
`CCc1cnc(C)nc1NCCNc1nc(C)cc(=O)[nH]1`: the “Percent Effect” value was -6.452%.
For the compound `O=C(c1cccc(Cl)c1)C1CCCN(c2nnc(C3CCC3)o2)C1` (stereo not given), the “Percent Effect” value is -5.901%.
The result for `COc1ccccc1-c1nc(C(=O)N(C)C)n2ccncc12` reads 107.3%; that for `CC(NC(=O)N1CCSC(C)(C)C1)c1noc(-c2ccccc2)n1` (stereo not given), -9.511%; that for `CC(C)(CNC(=O)C(C)(C)Oc1ccc2c(c1)CCCC2=O)C(N)=O`, -6.308%.
In the case of `COCC(=O)Nc1ccc([C@@H](O)[C@H]2COCC(=O)N2C)cc1`, the “Percent Effect” value is -3.081%.
The result for `COC(CNC(=O)c1ccoc1)c1cccc(Cl)c1` (stereo not given) reads -9.296%; that for `COCC(=O)Nc1ccc(-c2noc([C@@H]3CCCN3C)n2)cn1`, -1.727%.
The result for `CCNC(c1ccc(Br)cc1)c1cccnc1` (stereo not given) reads 106.3%.
Regarding `Cc1nn(C)c(Cl)c1C1CCCN1CCc1ccccn1` (stereo not given), the “Percent Effect” value was 5.429%.
The result for `Cc1cccc(-c2ccc(C(=O)NCC(C)(C)C(N)=O)c(=O)[nH]2)c1` reads 6.298%; that for `Cc1nc(CN(C)S(=O)(=O)c2ccccc2Br)no1`, 4.725%; that for `CCC(CNC(=O)C1CC1)(OC)c1ccccc1` (stereo not given), -6.712%.
The result for `O=C(NCC1CCCO1)c1cc(COc2ccccc2F)[nH]n1` (stereo not given) reads -5.725%; that for `CCCNC(=O)NCc1ccccc1NS(=O)(=O)c1ccccc1`, 1.164%; that for `CC(C)n1cc(-c2c(C#N)c(N)nc3c2COCC3)cn1`, 109.6%.
For the compound `CCn1cc(C2CCN(Cc3ccnc(N(C)C)c3)CC2)cn1`, the “Percent Effect” value is on record as -12.62%.
The result for `Cc1nc(C)n(CC2CCCN2CCCc2nc3ccccc3o2)n1` (stereo not given) reads 115.5%; that for `CCCc1noc(CCCC(=O)N2CCCC(n3ccnc3C)C2)n1` (stereo not given), -4.622%.
The result for `Cc1ncnc2c1CCN(C(=O)c1cnccn1)CC2` reads 1.422%; that for `CN1CCN(Cc2cnn(-c3ccccc3Cl)c2)[C@H]2CS(=O)(=O)C[C@H]21`, 2.085%; that for `Cc1nn(C)c(Cl)c1CNCc1cccnc1N1CCCCC1.Cl`, 128.1%.
With `CN(C)C(=O)N1CC[C@]2(O)CCN(C(=O)c3ccc(C#N)nc3)C[C@@H]2C1`, the “Percent Effect” value turned out to be 0.1052%.
As for `COCCC1(CNC(=O)NCC2CCCN(C)C2)CCC1` (stereo not given), the figure is 8.648%; as for `Cc1cccc(-c2noc(CN3CC(n4cccn4)C3)n2)c1`, 120.1%; as for `Cc1nc(NC2CCCC2)cc(C2CCN2C(=O)c2ccccc2)n1` (stereo not given), 4.339%.
The result for `CC(C1CC1)N(CC(=O)NCC(F)(F)F)C1CC1` (stereo not given) reads -3.588%.
Regarding `CCC(=O)c1cccc(S(=O)(=O)NC(C)C#N)c1` (stereo not given), the “Percent Effect” value is listed as -8.003%.
The result for `CC(C)(C)NC(=O)C1CSCN1S(=O)(=O)c1ccccc1F` (stereo not given) reads -0.6778%.
The result for `CC(C)C(C)(C#N)NC(=O)Cn1cc(C(N)=O)c(-c2ccccc2)n1` (stereo not given) reads 12.8%.
The result for `OC(CNCCn1cccn1)c1ccc2c(c1)OCCO2` (stereo not given) reads 4.861%; that for `CCc1[nH]c2c(CNC(=O)C3CNC(=O)C3)cc(C)cc2c1C` (stereo not given), -7.809%; that for `O=C(c1ccc2[nH]ccc2c1)N1Cc2nc(CN3CCCC3)oc2C1`, -7.855%.
`CC(=O)N1C[C@H]2CCCN(c3ncc(C)cn3)[C@H]2C1`: the “Percent Effect” value was 4.198%.
Consider `COCc1ncc(CN(CCN(C)C)Cc2ccc(C)s2)cn1`, for which the “Percent Effect” value is recorded as -7.942%.
The result for `CCN1CCC2(CC1)CC(COC)N(Cc1csc(C)n1)C2.O=C(O)C(F)(F)F.O=C(O)C(F)(F)F` (stereo not given) reads 21.22%; that for `Cc1cc(NC(=O)N2CCC[C@@H]2CO)nn1-c1ccccc1Cl`, -2.328%.
Take `Cc1[nH]c(=O)sc1S(=O)(=O)N1CCCC1C(=O)NCc1ccsc1` (stereo not given): the “Percent Effect” value is 1.823%.
On to `CS(=O)(=O)N1CCN(CC(O)COc2ccc(F)cc2)CC1` (stereo not given), for which the “Percent Effect” value is reported as -6.942%.
The result for `O=C(c1cc(C2CC2)[nH]n1)N1CCN(Cc2ccncc2)CC1` reads 106.7%; that for `Cc1nc(CN(Cc2cccnc2)Cc2ccsc2)c[nH]1`, -3.654%; that for `O=c1[nH][nH]cc1-c1ccnc(NCCc2cccnc2)n1`, 116.1%.
Consider `COCC1CN(S(=O)(=O)c2cccc(F)c2)Cc2nccn2C1` (stereo not given), for which the “Percent Effect” value came to 114.5%.
As for `CN(C)C(=O)c1c[nH]nc1C1CCN(S(=O)(=O)c2ccccc2)CC1`, the figure is 115.3%; as for `CSCCNC(=O)c1coc(COc2ccc3sc(C)nc3c2)n1`, -17.64%; as for `Cc1nn(C)c(Cl)c1C1CCCN1CC(=O)NCc1ccccn1` (stereo not given), -3.313%.
As to `COC(=O)C(c1cc(F)ccc1F)N(C)C(=O)c1ccccn1` (stereo not given), the “Percent Effect” value was found to be 114.5%.
As for `CC(C)NC(=O)CS(=O)(=O)Cc1cc(Cl)c2c(c1)OCCO2`, the figure is 2.891%.
The result for `CCN(CC1CCOC1)C(=O)NCc1nnc2n1CCC2` (stereo not given) reads 118.1%; that for `COC(=O)CCC(=O)N(C/C=C/c1ccccc1)CCO`, -11.86%; that for `Cc1csc(CN(C)c2cc(C)nc3c(C)c(C)nn23)n1`, 83.18%.
For `CCCOc1ccc2c(c1)OCC(C(=O)NC(C)Cn1cccn1)=C2` (stereo not given), the “Percent Effect” value is given as 18.55%.
The result for `Cc1cc(N(C)C)cc(C2CCN(S(=O)(=O)c3cccs3)C2)n1` (stereo not given) reads 93.47%; that for `CSc1ncccc1C(=O)N(C)CCc1scnc1C`, 0.9599%; that for `Cn1ccnc1CN1CCN(CC2CC2)[C@@H]2CS(=O)(=O)C[C@@H]21`, 106.1%.
With `Cc1ccccc1CC1(CO)CCCN(c2ncncc2C(C)C)C1` (stereo not given), the “Percent Effect” value is on record as 2.064%.
With `CCOC(=O)c1ccc(NC(=O)c2cc3c([nH]c2=O)CCCC3)cc1`, the “Percent Effect” value was -8.889%.
The result for `Cc1nc(C2CCCN2Cc2cc(Cl)c3c(c2)OCCCO3)no1` (stereo not given) reads -4.62%.
The result for `CCCN1CCC(N2CCC(Cn3cc(C4CC4)nn3)CC2)CC1` reads -14.8%.
Take `Cc1oc(-c2cccs2)nc1C(=O)N1CCCC1Cn1cccn1` (stereo not given): the “Percent Effect” value came to 103.5%.
In the case of `CCCNC(=O)C(C)Oc1ccc(F)cc1` (stereo not given), the “Percent Effect” value is -16.03%.
On to `COc1ccc(CNC(=O)CCn2cc(C)cn2)cc1C`, for which the “Percent Effect” value is -6.428%.
The result for `CC(c1nc(C2CC2)no1)N1CCN(Cc2nnc(C3CC3)o2)CC1` (stereo not given) reads 142.3%; that for `COc1cccc(CCC(=O)N2CCCC(n3cc(C)cn3)C2)c1` (stereo not given), -1.259%; that for `CCOc1ccc(CN2CCNC(C(=O)NC3CC3)C2)cc1CO` (stereo not given), -28.15%.
As for `C=C(C)COc1ccccc1C(=O)N1CCC2(CC1)CN(C)CCN2C`, the figure is 12.34%; as for `CN(C)S(=O)(=O)N1CCC(c2cccc(Cc3ccccc3Cl)n2)CC1`, 111.4%; as for `Cc1nn(C)cc1NC(=O)CN1CCC(Oc2cnccn2)CC1`, 129.5%.
Consider `Cc1ccccc1S(=O)(=O)N1CCCCC1c1ccn[nH]1` (stereo not given), for which the “Percent Effect” value was found to be 0.4281%.
Consider `CS(=O)(=O)c1nnc(NC(=O)CCc2cc(F)ccc2F)[nH]1`, for which the “Percent Effect” value was -16.39%.
Consider `O=C(O)c1cccc(N2C[C@H](NC(=O)C3CCOCC3)[C@@H](C3CC3)C2)n1`, for which the “Percent Effect” value is given as -12.83%.
